Measured values reported in PubChem BioAssay (EPA / NIEHS).
“And” between values parts separate entries of the source, which are not always exact repeats. Equal values may be shown once. The source made the active and inactive calls. Rule for the calls: active = hit-call score of the fitted dose curve at least 0.9, where 1 is the maximum; inactive = score below 0.9.

How the values were obtained:
[1] = CEETOX_H295R_OHPROG: CeeTox H295R High-throughput Steroidogenesis Assay for OH-Progesterone (OHPROG) (AID 2283435); conditions: actives raise or lower the signal;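 for AC50: 17alpha-hydroxyprogesterone secreted into medium measured by HPLC-MS/MS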
In short: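 H295R, 10 uM forskolin prestim 48 h; cmpd in 0.1% DMSO 48 h; medium MTBE-extracted, HPLC-MS/MS for OH-progesterone; 7-pt std curve; bidirectional fit vs DMSO; MTT viability, chemicals diluted until viability >/=70%.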

[2] = CEETOX_H295R_ESTRADIOL: CeeTox H295R High-throughput Steroidogenesis Assay for Estradiol (AID 2283440); conditions: actives raise or lower the signal;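 note: estradiol secreted into medium quantified by LC-MS/MS after dansyl derivatisation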
In short: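 Estradiol secreted into the medium was measured by tandem mass spectrometry after liquid-liquid extraction and dansylation. Human H295R cells had been forskolin-primed (10 uM, 48 h) before a 48 h chemical exposure with 0.1% DMSO.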

[3] = CEETOX_H295R_ESTRONE: CeeTox H295R High-throughput Steroidogenesis Assay for Estrone (AID 2283441); conditions: actives raise or lower the signal;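 note: estrone secreted into medium measured by LC-MS/MS after dansyl derivatization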;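 for AC50: human adrenal H295R cells prestimulated with forskolin for two days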
In short: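 H295R cells prestimulated 48 h with 10 uM forskolin, then exposed 48 h to chemicals in 0.1% DMSO final; estrone in medium extracted with MTBE, dansyl-derivatized, quantified by HPLC-MS/MS; bidirectional fitting versus DMSO, viability by MTT.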

[4] = CEETOX_H295R_PROG: CeeTox H295R High-throughput Steroidogenesis Assay for Progesterone (PROG) (AID 2283442); conditions: actives raise or lower the signal;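 for AC50: human H295R adrenal cells primed with 10 µM forskolin before dosing; progesterone secreted into medium by H295R cells measured by HPLC-MS/MS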
In short: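 Steps: seed H295R cells and let them adhere overnight; prime 48 h with 10 uM forskolin; dose with compound in DMSO at 0.1% final for 48 h; extract medium steroids with MTBE; measure progesterone by LC-MS/MS. MTT viability was run in the same wells.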

[5] = read-out: Tumor necrosis factor receptor superfamily member 6 (Homo sapiens) (UniProt P25445); experiment: LTEA_HepaRG_FAS: Life Technologies and Expression Analysis (LTEA) Assay for Fas cell surface death receptor (FAS) using HepaRG (AID 2283447); conditions: mRNA level, 48 h; actives raise or lower the signal
In short: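 FAS transcript level was measured by TaqMan qRT-PCR against three housekeeping genes after 48 h chemical exposure. Cells were HepaRG, 0.5% DMSO vehicle, with a top concentration of 100 uM and half-log dilutions over eight points, in duplicate.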

[6] = read-out: Fatty acid synthase (Homo sapiens) (UniProt P49327); experiment: LTEA_HepaRG_FASN: Life Technologies and Expression Analysis (LTEA) Assay for Fatty Acid Synthase (FASN) using HepaRG (AID 2283448); conditions: mRNA level, 48 h; actives raise or lower the signal;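 for AC50: differentiated human HepaRG liver cells in serum-free induction medium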
In short: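 FASN expression changes, up or down relative to 0.5% DMSO, were measured by qRT-PCR in human HepaRG cells after 48 h treatment with chemicals at eight concentrations (half-log steps from 100 uM).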

[7] = CEETOX_H295R_CORTIC: CeeTox H295R High-throughput Steroidogenesis Assay for Corticosterone (CORTIC) (AID 2283437); conditions: actives raise or lower the signal;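 note: corticosterone secreted into medium quantified by mass spectrometry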
In short: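 Corticosterone secreted into medium is measured by reverse-phase HPLC with tandem MS following liquid-liquid extraction. Cells are forskolin-stimulated (10 uM, 48 h) before 48 h test exposure; activity fitted in both directions against DMSO.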

[8] = CEETOX_H295R_CORTISOL: CeeTox H295R High-throughput Steroidogenesis Assay for Cortisol (AID 2283438); conditions: actives raise or lower the signal;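 note: cortisol secreted into medium quantified by LC-MS/MS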
In short: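 Forskolin 10 uM 48 h prestim → test cmpd in DMSO (0.1% final) 48 h → medium MTBE-extracted → LC-MS/MS cortisol vs 7-pt std curve. Gain/loss of signal fitted vs DMSO. MTT viability in same wells.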

[9] = CEETOX_H295R_DOC: CeeTox H295R High-throughput Steroidogenesis Assay for DOC (AID 2283439); conditions: actives raise or lower the signal
In short: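 Readout: 11-deoxycorticosterone in culture medium by reverse-phase C18 HPLC with ESI+ tandem MS after MTBE extraction. Cells: H295R, forskolin-primed (10 uM, 48 h), chemical-treated 48 h; DMSO 0.1% final. Activity fitted bidirectionally versus DMSO.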

[10] = CEETOX_H295R_ANDR: CeeTox H295R High-throughput Steroidogenesis Assay for Androstenedione (ANDR) (AID 2283436); conditions: actives raise or lower the signal;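 note: human H295R adrenal cells exposed for 48 h with androstenedione measured in medium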
In short: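 Read-out is androstenedione secreted into medium, measured by tandem mass spectrometry after liquid-liquid extraction. Cells were H295R, dosed for 48 h per modified OECD 456; activity fitted in both directions relative to DMSO.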

Measured: AC50

Chain of Fatty acid synthase (Homo sapiens) (P49327 whole entry, looked up): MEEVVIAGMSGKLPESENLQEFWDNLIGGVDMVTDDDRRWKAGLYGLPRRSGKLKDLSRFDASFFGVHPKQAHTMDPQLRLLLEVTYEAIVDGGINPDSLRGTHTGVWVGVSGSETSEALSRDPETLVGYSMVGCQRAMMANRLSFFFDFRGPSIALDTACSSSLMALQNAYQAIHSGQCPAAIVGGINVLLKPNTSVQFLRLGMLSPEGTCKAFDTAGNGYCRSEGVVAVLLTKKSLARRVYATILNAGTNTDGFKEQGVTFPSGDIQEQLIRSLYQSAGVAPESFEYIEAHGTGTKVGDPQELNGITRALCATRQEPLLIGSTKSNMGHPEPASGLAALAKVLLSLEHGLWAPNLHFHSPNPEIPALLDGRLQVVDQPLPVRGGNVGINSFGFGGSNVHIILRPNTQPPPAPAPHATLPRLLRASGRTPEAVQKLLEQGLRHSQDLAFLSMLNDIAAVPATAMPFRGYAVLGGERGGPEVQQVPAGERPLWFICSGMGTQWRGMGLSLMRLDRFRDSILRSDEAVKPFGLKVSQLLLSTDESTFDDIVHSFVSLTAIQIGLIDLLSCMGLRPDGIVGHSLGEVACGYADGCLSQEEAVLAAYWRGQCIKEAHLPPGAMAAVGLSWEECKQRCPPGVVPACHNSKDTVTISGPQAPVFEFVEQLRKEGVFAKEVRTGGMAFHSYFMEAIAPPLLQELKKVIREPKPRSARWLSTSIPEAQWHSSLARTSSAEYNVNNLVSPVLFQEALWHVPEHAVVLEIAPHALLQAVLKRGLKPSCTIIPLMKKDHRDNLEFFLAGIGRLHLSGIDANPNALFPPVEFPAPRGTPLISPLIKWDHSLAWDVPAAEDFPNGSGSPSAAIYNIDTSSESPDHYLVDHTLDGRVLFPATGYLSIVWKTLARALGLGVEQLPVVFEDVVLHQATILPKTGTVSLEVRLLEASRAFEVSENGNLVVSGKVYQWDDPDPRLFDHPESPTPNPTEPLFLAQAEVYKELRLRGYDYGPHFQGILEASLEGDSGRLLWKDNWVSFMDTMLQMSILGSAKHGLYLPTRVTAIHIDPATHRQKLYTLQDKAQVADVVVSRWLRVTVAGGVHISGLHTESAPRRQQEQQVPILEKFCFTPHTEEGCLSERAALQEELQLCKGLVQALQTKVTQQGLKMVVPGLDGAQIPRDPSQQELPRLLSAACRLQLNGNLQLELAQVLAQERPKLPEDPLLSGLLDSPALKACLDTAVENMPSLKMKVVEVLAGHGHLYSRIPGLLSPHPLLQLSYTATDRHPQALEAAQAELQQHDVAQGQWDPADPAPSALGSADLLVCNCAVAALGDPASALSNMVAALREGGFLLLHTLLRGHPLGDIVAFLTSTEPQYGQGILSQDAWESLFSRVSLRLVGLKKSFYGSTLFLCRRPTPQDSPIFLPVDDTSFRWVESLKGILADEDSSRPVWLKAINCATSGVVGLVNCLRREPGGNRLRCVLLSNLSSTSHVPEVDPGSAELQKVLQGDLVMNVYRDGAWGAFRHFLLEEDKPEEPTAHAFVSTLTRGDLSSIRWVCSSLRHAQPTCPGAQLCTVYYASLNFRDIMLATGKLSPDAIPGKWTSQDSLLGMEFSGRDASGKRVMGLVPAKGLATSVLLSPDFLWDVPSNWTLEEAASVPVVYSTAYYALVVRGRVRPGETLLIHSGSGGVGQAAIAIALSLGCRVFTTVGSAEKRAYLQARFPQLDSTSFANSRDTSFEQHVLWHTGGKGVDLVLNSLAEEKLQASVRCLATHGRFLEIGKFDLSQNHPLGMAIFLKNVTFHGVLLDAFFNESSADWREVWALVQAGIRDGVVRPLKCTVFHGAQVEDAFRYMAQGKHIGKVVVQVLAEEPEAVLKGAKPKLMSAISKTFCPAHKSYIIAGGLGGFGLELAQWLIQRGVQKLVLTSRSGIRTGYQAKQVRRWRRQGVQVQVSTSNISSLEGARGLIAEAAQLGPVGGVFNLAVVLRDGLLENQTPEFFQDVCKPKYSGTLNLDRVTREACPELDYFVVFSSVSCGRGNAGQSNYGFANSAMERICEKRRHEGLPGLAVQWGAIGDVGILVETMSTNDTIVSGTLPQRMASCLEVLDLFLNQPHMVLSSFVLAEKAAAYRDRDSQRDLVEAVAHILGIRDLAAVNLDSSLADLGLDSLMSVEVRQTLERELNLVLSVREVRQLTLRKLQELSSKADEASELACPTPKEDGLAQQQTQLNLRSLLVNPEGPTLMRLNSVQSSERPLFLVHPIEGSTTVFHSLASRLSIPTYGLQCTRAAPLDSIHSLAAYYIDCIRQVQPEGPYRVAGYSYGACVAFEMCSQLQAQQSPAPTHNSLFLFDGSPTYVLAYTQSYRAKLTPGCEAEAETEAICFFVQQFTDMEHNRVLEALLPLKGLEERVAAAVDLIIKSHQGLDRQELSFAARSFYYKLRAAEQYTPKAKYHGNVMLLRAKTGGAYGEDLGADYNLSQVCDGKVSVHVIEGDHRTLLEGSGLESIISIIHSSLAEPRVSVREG

Cc1ccc(O)cc1C
inactive: [1] | [2] | [3] | [4] | [5] | [6]

CCCCc1ccc(O)cc1
inactive: [1] | [9] | [2] | [4]
active: [7] 28.3 µM | [8] 28.4 µM | [3] 32.2 µM

Nc1ccc2ccccc2c1
active: [1] 13.9 µM | [4] 13.8 µM | [6] 10.6 µM
inactive: [2] | [3] | [5]

ClC(Cl)=C(c1ccc(Cl)cc1)c1ccccc1Cl
not listed: [5] | [6]
inactive: all other assays above

Nc1ccc([N+](=O)[O-])cc1Cl
inactive: [1] | [10] | [7] | [8] | [9] | [4]

CC(=O)c1ccc(-c2ccccc2)cc1
inactive: [8] | [4]
active: [1] 25.8 µM | [10] 50 µM | [7] 18.9 µM | [9] 36.5 µM

CCOP(=S)(OCC)SCn1nnc2ccccc2c1=O
active: [1] 10 µM | [4] 8.4 µM
inactive: [7] | [8] | [9] | [2] | [3]

Cc1cccc(N)c1
inactive: [1] | [4] | [6]

CO/N=C(/C(=O)OC)c1ccccc1COc1ccccc1C
active: [1] 4.07 µM | [10] 21.2 µM | [8] 9.52 µM | [4] 4.24 µM
inactive: [7] | [9]

Cc1ccc(N)cc1N
inactive: [7] | [9] | [2] | [3] | [5]
active: [6] 14.7 µM

c1ccc(OP(Oc2ccccc2)Oc2ccccc2)cc1
not listed: [10]
inactive: all other assays above

N#Cc1c(-c2ccc(Cl)cc2)[nH]c(C(F)(F)F)c1Br
active: [1] 0.282 µM | [7] 0.291 µM | [8] 0.645 µM | [9] 0.253 µM
inactive: [10] | [2] | [3] | [4]

CC(C)Nc1ccc(Nc2ccccc2)cc1
not listed: [5] | [6] | [10]
inactive: all other assays above

Oc1ccc(I)cc1
inactive: [7] | [8] | [9] | [2] | [3]
active: [1] 18.6 µM | [4] 17 µM

O=S(=O)(c1ccc(O)cc1)c1ccc(O)cc1
active: [1] 0.82 µM | [8] 28.4 µM | [9] 3.31 µM | [2] 18.3 µM | [4] 1.32 µM
inactive: [7] | [3]

CCNc1nc(Cl)nc(NC(C)(C)C)n1
active: [3] 1.51 µM
inactive: all other assays above

CCCCOCCOP(=O)(OCCOCCCC)OCCOCCCC
not listed: [5] | [6] | [10]
inactive: all other assays above

Nc1cc2c3c(c1)C(c1ccccc1)=N[C@@H](NC(=O)c1cccnc1)C(=O)N3CC2
inactive: [2] | [3] | [5] | [6]
active: [1] 4.41 µM | [7] 18.3 µM | [8] 76.8 µM | [9] 33.8 µM | [4] 3.44 µM

CC(C)(C)c1ccc(O)cc1
active: [1] 24.2 µM
inactive: [4] | [5] | [6]

Nc1ccc(Cl)cc1
active: [1] 25.5 µM | [9] 50 µM | [4] 16.5 µM
inactive: [7] | [8] | [5] | [6]

CCCCc1ccccc1
inactive: [5] | [6]

CCC(C)(C)c1ccc(O)cc1
active: [1] 15.5 µM | [9] 21.9 µM
not listed: [6] | [10]
inactive: all other assays above

O=P(Oc1ccccc1)(Oc1ccccc1)Oc1ccccc1
active: [1] 1.85 µM | [4] 1.37 µM
not listed: [3] | [10]
inactive: all other assays above

COP(N)(=S)OC
inactive: [1] | [10] | [7] | [8] | [9] | [4]

c1ccc2c(c1)Nc1ccccc1S2
active: [1] 20.4 µM and 25 µM and 18.1 µM | [3] 9.58 µM and 17.3 µM and 12 µM | [4] 2.23 µM and 2.16 µM and 12.2 µM | [6] 50 µM
inactive: [2] | [5]

O=S1(=O)OCC2C(CO1)C1(Cl)C(Cl)=C(Cl)C2(Cl)C1(Cl)Cl (stereo not drawn)
active: [1] 10 µM | [8] 9.67 µM | [9] 7.77 µM | [4] 1.03 µM
inactive: [7] | [2] | [3]

CCOP(=S)(Oc1ccc([N+](=O)[O-])cc1)c1ccccc1 (stereo not drawn)
active: [1] 0.404 µM | [4] 0.786 µM
inactive: [2] | [3] | [5] | [6]

CCOP(=S)(NC(C)C)Oc1ccccc1C(=O)OC(C)C (stereo not drawn)
active: [1] 4.65 µM | [7] 6.94 µM | [4] 6.65 µM
inactive: [8] | [9] | [2] | [3]

CCCN(CCC)c1c([N+](=O)[O-])cc(C(C)C)cc1[N+](=O)[O-]
active: [5] 12.7 µM
inactive: [6]

OCC1CO1 (stereo not drawn)
inactive: [5] | [6]

CCOS(=O)(=O)OCC
inactive: [5] | [6]

c1nc[nH]n1
inactive: [5] | [6]

ClC(Cl)(Cl)c1ccccc1
inactive: [5] | [6]

CCOP(=S)(OCC)SCSCC
inactive: [5] | [6]

CCOc1ccc(C(C)(C)COCc2cccc(Oc3ccccc3)c2)cc1
inactive: [5] | [6]

CCC1(c2ccccc2)C(=O)N=C(O)NC1=O (stereo not drawn)
inactive: [5] | [6]

CSC(C)(C)C=NO
inactive: [5] | [6]

O=C(O)C1C(C(=O)O)C2(Cl)C(Cl)=C(Cl)C1(Cl)C2(Cl)Cl (stereo not drawn)
inactive: [5] | [6]

COCCOCCO
inactive: [5] | [6]

O=[N+]([O-])c1ccccc1
inactive: [6]

ClC(Cl)c1ccccc1
inactive: [5] | [6]

O=[N+]([O-])c1ccc(Cl)c(Cl)c1
inactive: [5] | [6]

CCCCN(CCCC)SN(C)C(=O)Oc1cccc2c1OC(C)(C)C2
inactive: [5] | [6]

O=P1(N(CCCl)CCCl)NCCCO1 (stereo not drawn)
inactive: [5] | [6]

CN(C)C(=O)Cl
inactive: [5] | [6]

O=C(O)C(Cl)Cl
inactive: [5] | [6]

[N-]=[N+]=[N-]
inactive: [5] | [6]

CC(Cl)(Cl)C(=O)O
inactive: [5] | [6]

CC(Cc1ccc(OCC(=O)O)cc1)NCC(O)c1csc(C(F)(F)F)n1 (stereo not drawn)
inactive: [5] | [6]

CCCCN(CCCC)N=O
inactive: [5] | [6]

ClC1=C(Cl)C2(Cl)C3C(Cl)C(Cl)CC3C1(Cl)C2(Cl)Cl (stereo not drawn)
inactive: [5] | [6]

CCOC(=O)c1ccccc1C(=O)OCC
inactive: [5] | [6]

c1cc2c3c(cccc3c1)CC2
inactive: [5] | [6]

Cc1ccc([N+](=O)[O-])cc1C
inactive: [5] | [6]

CCN(CC)c1ccccc1
inactive: [5] | [6]

CCCCCCCc1ccc(O)cc1
inactive: [5] | [6]

CC(C)(C)OOC(C)(C)C
inactive: [5] | [6]
